Experimental data reported in ChEMBL document CHEMBL3988442, “University of Dundee, Small-Polar-MMV Screening Library” (2021).
About 960 (1.5%) of roughly 66,000 compounds showed an effect of 50% or more. The full list was thinned out, with strong results kept by preference.

System: Trypanosoma brucei
Assay: Trypanosoma brucei 72 hour study
Type: functional, organism-based
Set-up: scale not given: in the data most compounds retested in dose-response had high values

SMILES: NCC(CO)Cc1cccc(OC(F)(F)F)c1 (stereo not drawn)
- Percent Effect (30 µM, 30.03 µM): 97.23%

SMILES: NCC(CO)Cc1ccc(OC(F)(F)F)cc1 (stereo not drawn)
- Percent Effect (30 µM, 30.03 µM): -40.47%

SMILES: CNC(=O)NCC(CO)Cc1cccc(OC(F)(F)F)c1 (stereo not drawn)
- Percent Effect (30 µM, 30.03 µM): -27.06%

SMILES: CN1CCN(C(=O)c2n[nH]c3c2CN(C2CCOCC2)CC3)CC1.O=C(O)C(F)(F)F.O=C(O)C(F)(F)F.O=C(O)C(F)(F)F
- Percent Effect (30.3 µM, […]): -12.86%

SMILES: Cc1cnn(C2CCCN(C(=O)c3cc4nc(C)ccc4o3)C2)c1 (stereo not drawn)
- Percent Effect (30.3 µM, […]): 0.9394%

SMILES: CCN1CC2(CC1=O)CN(Cc1ccc(C)o1)CCN(C(=O)C(C)C)C2.O=C(O)C(F)(F)F (stereo not drawn)
- Percent Effect (30 µM, 30.03 µM): -2.917%

SMILES: COCCN1CCN(Cc2c(C3CCNCC3)[nH]c3ncccc23)CC1.Cl
- Percent Effect (30.3 µM, […]): 1.283%

SMILES: Cc1noc(C)c1C(=O)NCc1ccc(N2CCC(C)CC2)nc1
- Percent Effect (10 µM): -31.9%
- Percent Effect (30.3 µM, […]): 4.367%

SMILES: N[C@@H]1CCCN(C(=O)Cc2c[nH]c3ccccc23)[C@H]1c1ccccc1F
- Percent Effect (30.3 µM, […]): 82.48%

SMILES: COc1ccc(CC(=O)N2CCC[C@@H](N)[C@@H]2c2ccccc2F)cc1.Cl
- Percent Effect (30.3 µM, […]): 4.872%

SMILES: COc1cccc(CCC(=O)N2CCC[C@@H](N)[C@@H]2c2ccccc2F)c1.Cl
- Percent Effect (30.3 µM, […]): 35.53%

SMILES: Cc1cc(C(=O)N2CCC3(CC2)C(=O)N(C)CCN3CC2CC2)c(C)o1.O=C(O)C(F)(F)F
- Percent Effect (30.3 µM, […]): 5.817%

SMILES: COCCN1C(=O)[C@]2(CC[C@@H]3CN(Cc4ccccc4F)C[C@@H]32)N=C1C.O=C(O)C(F)(F)F
- Percent Effect (30.3 µM, […]): -70.3%

SMILES: COCc1nn(C(C)C)c2c1CCN(Cc1ccccn1)C2.O=C(O)C(F)(F)F.O=C(O)C(F)(F)F
- Percent Effect (30 µM, 30.03 µM): -4.66%

SMILES: CCS(=O)(=O)N1CCC2(CN(c3ccsc3)C(=O)CN2C)C1.O=C(O)C(F)(F)F (stereo not drawn)
- Percent Effect (30 µM, 30.03 µM): -22.46%

SMILES: Cc1csc(Nc2cc(C3CN(C(C)C)C3)nc(C)n2)n1
- Percent Effect (30.3 µM, […]): 84.55%

SMILES: Cc1nc(Nc2nncs2)cc(C2CCCN2C)n1 (stereo not drawn)
- Percent Effect (30.3 µM, […]): -36.12%

SMILES: Cc1nc(Nc2nnc(C)s2)cc(C2CCCN2C)n1 (stereo not drawn)
- Percent Effect (30 µM, 30.03 µM): -13.78%

SMILES: Cc1nc(Nc2nccs2)cc(C2CN(C(C)C)C2)n1
- Percent Effect (30.3 µM, […]): 5.847%

SMILES: Cc1csc(Nc2cc(C3CCCCN3C)nc(C)n2)n1 (stereo not drawn)
- Percent Effect (30 µM, 30.03 µM): 67.05%

SMILES: CNCC(=O)N1CC(c2cc(Nc3nc(C)cs3)nc(C)n2)C1.Cl
- Percent Effect (30.3 µM, […]): 20.55%

SMILES: Cc1cccc(CN2C[C@@H]3COC[C@]3(CNC(=O)c3cccn3C)C2)n1.O=C(O)C(F)(F)F.O=C(O)C(F)(F)F
- Percent Effect (30 µM, 30.03 µM): 12.67%

SMILES: O=C(O)C(F)(F)F.O=C(O)C(F)(F)F.c1cncc(OCc2noc3c2CN(Cc2cccs2)CC3)c1
- Percent Effect (30 µM, 30.03 µM): -9.325%

SMILES: Cc1ccc(CN2CC[C@H]3[C@@H]2CCC(=O)N3CCN2CCCC2)s1.O=C(O)C(F)(F)F.O=C(O)C(F)(F)F
- Percent Effect (30 µM, 30.03 µM): 11.06%

SMILES: O=C(O)C(F)(F)F.O=C(c1cnc2ccccc2c1)N1CCC2(CCN2c2ncccn2)C1 (stereo not drawn)
- Percent Effect (30 µM, 30.03 µM): -41.44%

SMILES: CN1CCCC(c2cccc(-c3cccc(F)c3)n2)C1 (stereo not drawn)
- Percent Effect (30.3 µM, […]): 6.457%

SMILES: CN1CCCC(c2cccc(-c3cccc(C(F)(F)F)c3)n2)C1 (stereo not drawn)
- Percent Effect (30.3 µM, […]): 71.49%

SMILES: CN1CCCC(c2cncc(-c3cccc(C(F)(F)F)c3)n2)C1 (stereo not drawn)
- Percent Effect (30.3 µM, […]): 45.17%

SMILES: CN(C)C(=O)Cn1c2c(ccc1=O)CCN(Cc1cnn(C)c1)CC2.O=C(O)C(F)(F)F
- Percent Effect (30.3 µM, […]): -19.86%

SMILES: O=C(NCc1ccco1)[C@H]1CC[C@@H]2[C@@H](CCN2c2ncc(F)cn2)O1.O=C(O)C(F)(F)F
- Percent Effect (30 µM, 30.03 µM): -7.643%

SMILES: Cc1ccc(N(C)S(=O)(=O)c2cc(C(=O)O)cs2)cc1
- Percent Effect (30.3 µM, […]): -13.08%

SMILES: Cl.NC(=O)C(c1ccc(F)cc1)N1CCN(CCO)CC1 (stereo not drawn)
- Percent Effect (30 µM, 30.03 µM): -19.82%

SMILES: Nc1ccnc(-c2cc(NC3CCNCC3)nc3[nH]ccc23)c1
- Percent Effect (30.3 µM, […]): 98.23%

SMILES: COc1nccnc1-c1cc(NC2CCNCC2)nc2[nH]ccc12
- Percent Effect (30 µM, 30.03 µM): -21.13%

SMILES: FC(F)(F)c1ccc(-c2cc(NC3CCNCC3)nc3[nH]ccc23)nc1
- Percent Effect (30.3 µM, […]): -0.8147%

SMILES: CN(C)CCN1CCC2(CCN(C(=O)c3ccc(F)cc3)CC2)C1=O.O=C(O)C(F)(F)F
- Percent Effect (30.3 µM, […]): -18.87%

SMILES: CS(=O)(=O)NCc1cnc2n1CCN(Cc1ccoc1)CC2.O=C(O)C(F)(F)F
- Percent Effect (30 µM, 30.03 µM): -17.96%

SMILES: CC(C)(C)c1cn2c(n1)C(CNCc1ccccn1)CCC2 (stereo not drawn)
- Percent Effect (30.3 µM, […]): 52.9%

SMILES: Cc1nc(C)c(CNCC2CCCn3ccnc32)s1 (stereo not drawn)
- Percent Effect (30.3 µM, […]): -1.913%

SMILES: CC(C)(C)c1ncc(CNCC2CCCn3ccnc32)s1 (stereo not drawn)
- Percent Effect (30.3 µM, […]): 9.708%

SMILES: Cc1cn2c(n1)C(CNCc1cccc3c1OCO3)CCC2 (stereo not drawn)
- Percent Effect (30.3 µM, […]): 8.746%

SMILES: Cc1ccc(CNCC2CCCn3ccnc32)s1 (stereo not drawn)
- Percent Effect (30.3 µM, […]): 6.823%

SMILES: Cn1cccc1CNCc1nnc2n1CCCC2C(F)(F)F (stereo not drawn)
- Percent Effect (30.3 µM, […]): -4.039%

SMILES: CC(C)(C)c1cn2c(n1)C(CNCc1cnn3ccccc13)CCC2 (stereo not drawn)
- Percent Effect (30.3 µM, […]): 100%

SMILES: Cc1cn2c(n1)C(CNCc1cnn3ccccc13)CCC2 (stereo not drawn)
- Percent Effect (30.3 µM, […]): -7.399%

SMILES: Cn1cccc1CNCC1CCCn2cc(C(C)(C)C)nc21 (stereo not drawn)
- Percent Effect (30.3 µM, […]): 99.88%

SMILES: O=C(O)C(F)(F)F.O=C(c1cccc(Cl)c1)N1CC[C@H]2[C@H]1CCN2CC1CCOCC1
- Percent Effect (30 µM, 30.03 µM): 13.39%

SMILES: Cc1noc(C)c1CN1CCC2(CCN(Cc3cccc(F)c3)CC2)C1.O=C(O)C(F)(F)F.O=C(O)C(F)(F)F
- Percent Effect (30.3 µM, […]): -58.32%

SMILES: Cc1ccc(CN(CCCn2ccnc2)Cc2cnn(C)c2)s1.O=C(O)CC(O)(CC(=O)O)C(=O)O
- Percent Effect (30.3 µM, […]): -61.1%

SMILES: CNc1ncc2c(n1)CN(C1CC(C)(C)NC(C)(C)C1)C2=O
- Percent Effect (30.3 µM, […]): 8.017%

SMILES: CCn1nc(C)c2nc(C)nc(NC3CCCC3)c21
- Percent Effect (30 µM, 30.03 µM): -3.661%

SMILES: CCn1nc(C)c2nc(C(C)C)nc(NCCc3ccc(O)cc3)c21
- Percent Effect (30.3 µM, […]): 39.22%

SMILES: CCn1c(NCc2ccccc2)nc2c(C)nn(C)c2c1=O
- Percent Effect (30.3 µM, […]): -7.911%

SMILES: CCn1nc(C)c2nc(C)nc(NCCc3ccccc3)c21
- Percent Effect (30.3 µM, […]): 92.15%

SMILES: CCc1nc(NCCCn2cccn2)c2c(n1)c(C)nn2CC
- Percent Effect (30.3 µM, […]): -16.86%

SMILES: CCCc1nc(NCCCn2cccn2)c2c(n1)c(C)nn2CC
- Percent Effect (30.3 µM, […]): 10.65%

SMILES: CCn1nc(C)c2nc(C)nc(NCCCn3cccn3)c21
- Percent Effect (30.3 µM, […]): -1.841%

SMILES: CCCc1nc(NCCc2ccccc2)c2c(n1)c(C)nn2CC
- Percent Effect (30.3 µM, […]): 99.68%

SMILES: CCCc1nc(NCCCO)c2c(n1)c(C)nn2CC
- Percent Effect (30 µM, 30.03 µM): 38.76%

SMILES: CCCn1c(NCCc2ccccc2)nc2c(C)nn(C)c2c1=O
- Percent Effect (30.3 µM, […]): 99.9%

SMILES: Cc1nn(C)c2c(=O)n(C(C)C)c(NCCc3ccccc3)nc12
- Percent Effect (30.3 µM, […]): 4.366%

SMILES: CCn1nc(C)c2nc(C)nc(NCCc3ccc(C)cc3)c21
- Percent Effect (30.3 µM, […]): 100.2%
